The nature of assay [1]: qHTS RealTime-Glo MT Cell Viability Assay in HEK293 cells - 16 hour (AID 1224872). Further: nearly all actives have a fitted effect of over 50% in size. Further: potency means the concentration at half of the fitted maximal effect. The method in brief: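 HEK293 cells seeded with NanoLuc/prosubstrate reagent, rested 5 h at 37 C, then dosed and kept at 37 C up to 40 h. Nonlytic real-time luminescence from viable cells read at 0, 8, 16, 24, 32 and 40 h.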
(In general: In qHTS, concentration-response curves come from the screen itself.)

Assay [2] can be described thus: qHTS RealTime-Glo MT Cell Viability Assay in HepG2 cells - 8 hour (AID 1224873). Further: nearly all actives have a fitted effect of over 55% in size. Further: potency means the concentration at half of the fitted maximal effect. The gist of the method: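 HepG2 cells mixed with RealTime-Glo MT reagents (NanoLuc plus cell-permeant prosubstrate) were seeded at 600 cells/well, incubated 5 h at 37 C/5% CO2, then pinned with compounds in DMSO; nonlytic luminescence tracked viability during 40 h treatment.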
The nature of assay [3]: qHTS RealTime-Glo MT Cell Viability Assay in HEK293 cells - 40 hour (AID 1224874). Further: nearly all actives have a fitted effect of over 50% in size. Further: potency means the concentration at half of the fitted maximal effect. On max response: on the % scale 0 is the no-effect control and ±100 the full control effect. As to conditions: RealTime-Glo luminescence; max response: stronger effect = lower value. The method in brief: (§1)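 HEK293 + NanoLuc + prosubstrate, 600 cells/well; 5 h, 37 C/5% CO2; compound 23 nL in DMSO by pintool; 37 C; luminescence read at 0, 8, 16, 24, 32 and 40 h time points.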
Assay [4] is described as follows: A CellTox Green Cytotoxicity Assay to monitor cytotoxicity in HEK293 cells - 24 hour (AID 1224875). Further: nearly all actives have a fitted effect of over 45% in size. Further: potency means the concentration at half of the fitted maximal effect. The method in brief: (§2)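 Tox21 screen in HEK293: membrane-impermeant cyanine dye fluoresces on binding dead-cell DNA; compound pinned 5 h post-seeding, plates held at 37 C, signal read repeatedly through 40 h.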
Assay [5] in a line: A CellTox Green Cytotoxicity Assay to monitor cytotoxicity in HepG2 cells - 16 hour (AID 1224876). Further: nearly all actives have a fitted effect of over 45% in size. Further: potency means the concentration at half of the fitted maximal effect. The gist of the method:
(§3)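 Measurements at 0, 8, 16, 24, 32 and 40 h of treatment captured CellTox Green fluorescence in HepG2 cells that had been co-plated with reagent and preincubated 5 h at 37 C/5% CO2.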

Assay [6] can be described thus: qHTS RealTime-Glo MT Cell Viability Assay in HepG2 cells - 32 hour (AID 1224877). Further: nearly all actives have a fitted effect of over 55% in size. Further: potency means the concentration at half of the fitted maximal effect. The gist of the method: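 HepG2 cells (600/well) were dispensed with RealTime-Glo reagents, incubated 5 h at 37 °C, then treated with compounds in DMSO for up to 40 h. Nonlytic NanoLuc luminescence reflecting viable cells was read at each stated time point.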
Assay [7] in a line: A CellTox Green Cytotoxicity Assay to monitor cytotoxicity in HepG2 cells - 24 hour (AID 1224878). Further: nearly all actives have a fitted effect of over 45% in size. Further: potency means the concentration at half of the fitted maximal effect. On Cytotoxicity: on the % scale 0 is the no-effect control and ±100 the full control effect. The method in brief: as §3
Assay [8] is described as follows: qHTS RealTime-Glo MT Cell Viability Assay in HEK293 cells - 0 hour (AID 1224880). Further: top concentration of the series differs between compounds; on the % scale 0 is the no-effect control and ±100 the full control effect; nearly all actives have a fitted effect of over 45% in size. The gist of the method: as §1
Assay [9] is described as follows: A CellTox Green Cytotoxicity Assay to monitor cytotoxicity in HEK293 cells - 32 hour (AID 1224881). Further: nearly all actives have a fitted effect of over 40% in size. Further: potency means the concentration at half of the fitted maximal effect. The method in brief: as §2
Assay [10] can be described thus: A CellTox Green Cytotoxicity Assay to monitor cytotoxicity in HepG2 cells - 40 hour (AID 1224879). Further: potency means the concentration at half of the fitted maximal effect; nearly all actives have a fitted effect of over 40% in size. The gist of the method:
as §3

Where “and” joins values, the source holds several entries; their conditions need not be identical. Identical values can stand only once. Results filed as inconclusive are left out. Some compounds were tested as several samples or in several runs, with calls that do not always agree. Calls of active or inactive are those of the source. The call rests on the fitted dose curve; in most records, active means well fitted curve in the direction sought with a large enough effect in the repeat runs; inconclusive means weak or mixed curves; inactive means no such curve, though single readings can be large; an effect the other way counts as inactive or inconclusive.

The results in this text go back to PubChem BioAssay (Tox21).

As for `CCCCNC(=O)NS(=O)(=O)c1ccc(C)cc1`, the Potency result in assay [1], in assay [2], in [4], in assay [5], in assay [6] and in assay [7] was “inactive” in each case. Further, the Potency result in assay [8] and in assay [9] was “inactive” in each case. The max response in assay [3] is -2.16% (inactive) and 5.08% (inactive) and 4.55% (inactive).

`Oc1ccccc1`: the Potency entry in [1], in [2], in [4], in [5], in [6] and in assay [7] was “inactive” in each case. In addition, the Potency entry in [8] and in assay [9] was “inactive” throughout. The max response in assay [3] was 1.54% (inactive) [middle of 5 runs].

`Cc1cc(C)nc(NS(=O)(=O)c2ccc(N)cc2)n1`: the Potency entry in assay [1], in assay [2], in assay [4], in assay [5], in assay [6] and in [7] was “inactive” throughout. Further, the Potency result in [8] and in [9] was “inactive” each time. Moreover, the max response in assay [3] was -37.4% (inactive) and -3.88% (inactive) and 7.67% (inactive).

Consider `O=C1O[C@H]([C@@H](O)CO)C(O)=C1O`, for which the Potency entry in [1], in assay [2], in assay [4], in assay [5], in [6] and in assay [7] was “inactive” throughout. The Potency entry in assay [8] and in assay [9] was “inactive” in each case. Moreover, the max response in assay [3] is 5.34% (inactive) [middle of 5 runs].

For the compound `CC/C(=C(\c1ccccc1)c1ccc(OCCN(C)C)cc1)c1ccccc1`, the Potency is 34.6 µM (active) [middle of 5 runs] in assay [1]; 54.9 µM (active) and 19.7 µM (active) and 43.6 µM (active) in [2]; 22.1 µM (active) [middle of 5 runs] in assay [3]; 35 µM (active) [middle of 5 runs] in [4]; 54.9 µM (active) [middle of 4 runs] in [5]; 30.9 µM (active) [middle of 4 runs] in [6]. The Potency in [7] was 48.9 µM (active) [middle of 5 runs]; in assay [10], 43.6 µM (active) [middle of 5 runs]; in assay [9], 35 µM (active) [middle of 5 runs].

For the compound `OC[C@H]1O[C@H](O[C@]2(CCl)O[C@H](CCl)[C@@H](O)[C@@H]2O)[C@H](O)[C@@H](O)[C@H]1Cl`, the Potency result in assay [1], in [2], in assay [4], in [5], in assay [6] and in assay [7] was “inactive” each time. Besides, the Potency result in assay [8] and in assay [9] was “inactive” throughout. Further, the max response in assay [3] is -6.96% (inactive) and 4.96% (inactive) and 1.17% (inactive).

In the case of `F[B-](F)(F)F`, the Potency result in assay [1], in assay [2], in assay [4], in assay [5], in [6] and in [7] was “inactive” throughout. In addition, the Potency entry in assay [8] and in assay [9] was “inactive” throughout. Besides, in assay [3], the max response was 7.4% (inactive) and 8.65% (inactive) and 0.515% (inactive).

`NC1CCCCC1`: the Potency result in [1], in assay [2], in assay [4], in assay [5], in [6] and in assay [7] was “inactive” in each case. For the same compound, the Potency result in assay [8] and in [9] was “inactive” in each case. Further, in assay [3], the max response is 1.81% (inactive) [middle of 4 runs].

For the compound `O=S1(=O)OC(c2ccc(O)cc2)(c2ccc(O)cc2)c2ccccc21`, the Potency result in assay [1], in [4], in assay [5], in assay [7], in assay [8] and in assay [9] was “inactive” in each case. Also, the Potency in [2] is 49 µM (active) and inactive; in assay [6], 49 µM (active) and inactive. The max response in assay [3] is -23.8% (inactive).

Consider `C=CCc1ccc(O)c(OC)c1`, for which the Potency result in assay [1], in [2], in assay [4], in assay [5], in [6] and in assay [7] was “inactive” in each case. The Potency result in assay [8] and in [9] was “inactive” throughout. For the same compound, in assay [3], the max response was -1.8% (inactive) and -13.4% (inactive) and 5.2% (inactive).

Regarding `Cn1c(=O)c2c(ncn2C)n(C)c1=O`, the Potency result in assay [1], in assay [2], in assay [4], in assay [5], in assay [6] and in [7] was “inactive” throughout. The Potency result in assay [8] and in assay [9] was “inactive” in each case. The max response in assay [3] is -15% (inactive) and -0.566% (inactive) and 6.55% (inactive).

In the case of `CNNCc1ccc(C(=O)NC(C)C)cc1`, the Potency entry in assay [1], in assay [2], in assay [4], in [5], in assay [6] and in assay [7] was “inactive” in each case. Also, the Potency result in assay [8] and in [9] was “inactive” in each case. Further, the max response in assay [3] was 2.93% (inactive) and 2.31% (inactive) and 7.98% (inactive). Moreover, in assay [10], the Potency is 24.5 µM (active) and 15.5 µM (active) and 23.9 µM (active).

With `O=C(Nc1ncc([N+](=O)[O-])s1)c1cccs1`, the Potency result in assay [1], in assay [2], in [4], in assay [5], in assay [6] and in assay [7] was “inactive” throughout. The Potency entry in assay [8] and in [9] was “inactive” in each case. The max response in [3] is -20.9% (inactive).
